# Where “and” joins values, the source holds several entries; their conditions need not be identical. Equal entries are not always repeated. Where two headings read alike, the source gives them in different places.
# Experiments:
# CSNK1A1L = conditions: concentration: 1 μM, replicates: in singlicate, n = 1
# CSNK1A1 = conditions: concentration: 1 μM, replicates: in singlicate, n = 1
# CSNK1D = conditions: concentration: 1 μM, replicates: in singlicate, n = 1
# CSNK1E = conditions: concentration: 1 μM, replicates: in singlicate, n = 1
# CSNK1G1 = conditions: concentration: 1 μM, replicates: in singlicate, n = 1
# CSNK1G2 = conditions: concentration: 1 μM, replicates: in singlicate, n = 1
# CSNK1G3 = conditions: concentration: 1 μM, replicates: in singlicate, n = 1
# CSNK2A1 = conditions: concentration: 1 μM, replicates: in singlicate, n = 1
# CSNK2A2 = conditions: concentration: 1 μM, replicates: in singlicate, n = 1
# CTK = tested on: T1, CTK; conditions: concentration: 1 μM, replicates: in singlicate; n = 1
# T1 construct: gene MATK
# DAPK1 = conditions: concentration: 1 μM, replicates: in singlicate, n = 1
# DAPK2 = conditions: concentration: 1 μM, replicates: in singlicate, n = 1
# DAPK3 = conditions: concentration: 1 μM, replicates: in singlicate, n = 1
# DCAMKL1 = tested on: T2, DCAMKL1; conditions: concentration: 1 μM, replicates: in singlicate, n = 1
# T2 construct: gene DCLK1
# DCAMKL2 = tested on: T3, DCAMKL2; conditions: concentration: 1 μM, replicates: in singlicate, n = 1
# T3 construct: gene DCLK2
# DCAMKL3 = tested on: T4, DCAMKL3; conditions: concentration: 1 μM, replicates: in singlicate, n = 1
# T4 construct: gene DCLK3
# DDR1 = conditions: concentration: 1 μM, replicates: in singlicate; n = 1
# DDR2 = conditions: concentration: 1 μM, replicates: in singlicate, n = 1
# DLK = tested on: T5, DLK; conditions: concentration: 1 μM, replicates: in singlicate, n = 1
# T5 construct: gene MAP3K12
# DMPK2 = tested on: T6, DMPK2; conditions: concentration: 1 μM, replicates: in singlicate, n = 1
# T6 construct: gene CDC42BPG
# 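Also: KINOMEscan kinase panel screen.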
compound,measurement,setting,value
NCCNS(=O)(=O)c1ccc(-c2ccnc3[nH]ccc23)cc1 [GSK977617],%Inh,CSNK1A1L; 1 µM,76% and 61%
same,%Inh,CSNK1A1; 1 µM,88% and 93.1%
same,%Inh,CSNK1D; 1 µM,77% and 70%
same,%Inh,CSNK1E; 1 µM,85% and 86%
same,%Inh,CSNK1G1; 1 µM,20% and 0%
same,%Inh,CSNK1G2; 1 µM,58% and 24%
same,%Inh,CSNK1G3; 1 µM,51% and 59%
same,%Inh,CSNK2A1; 1 µM,72% and 56%
same,%Inh,CSNK2A2; 1 µM,63% and 56%
same,%Inh,CTK,0%
same,%Inh,DAPK1; 1 µM,94% and 90.7%
same,%Inh,DAPK2; 1 µM,91.4% and 86%
same,%Inh,DAPK3; 1 µM,98.5% and 97.6%
same,%Inh,DCAMKL1; 1 µM,50% and 52%
same,%Inh,DCAMKL2; 1 µM,34% and 28%
same,%Inh,DCAMKL3; 1 µM,58% and 39%
same,%Inh,DDR1,0%
same,%Inh,DDR2; 1 µM,12% and 8%
same,%Inh,DLK; 1 µM,48% and 40%
same,%Inh,DMPK2; 1 µM,78% and 71%
COc1cc2c(cc1OC[C@@H](O)CO)ncc1c3ccc(C#N)cc3[nH]c21,%Inh,CSNK1A1L,0%
same,%Inh,CSNK1A1,9%
same,%Inh,CSNK1D,0%
same,%Inh,CSNK1E,0%
same,%Inh,CSNK1G1,0%
same,%Inh,CSNK1G2,0%
same,%Inh,CSNK1G3,0%
same,%Inh,CSNK2A1,81%
same,%Inh,CSNK2A2,93.9%
same,%Inh,CTK,18%
same,%Inh,DAPK1,6%
same,%Inh,DAPK2,6%
same,%Inh,DAPK3,13%
same,%Inh,DCAMKL1,0%
same,%Inh,DCAMKL2,0%
same,%Inh,DCAMKL3,34%
same,%Inh,DDR1,0%
same,%Inh,DDR2,0%
same,%Inh,DLK,65%
same,%Inh,DMPK2,0%
CNc1ncnc2[nH]ncc12 [SKF-18355],%Inh,CSNK1A1L,0%
same,%Inh,CSNK1A1,14%
same,%Inh,CSNK1D,0%
same,%Inh,CSNK1E,32%
same,%Inh,CSNK1G1,0%
same,%Inh,CSNK1G2,0%
same,%Inh,CSNK1G3,11%
same,%Inh,CSNK2A1,0%
same,%Inh,CSNK2A2,3%
same,%Inh,CTK,18%
same,%Inh,DAPK1,7%
same,%Inh,DAPK2,0%
same,%Inh,DAPK3,0%
same,%Inh,DCAMKL1,33%
same,%Inh,DCAMKL2,15%
same,%Inh,DCAMKL3,0%
same,%Inh,DDR1,0%
same,%Inh,DDR2,64%
same,%Inh,DLK,11%
same,%Inh,DMPK2,0%
CC(C)Oc1ccc2c(-c3ccnc(Nc4ccc(N5CCN(C)CC5)cc4)n3)cnn2n1 [GW696155],%Inh,CSNK1A1L,0%
same,%Inh,CSNK1A1,46%
same,%Inh,CSNK1D,37%
same,%Inh,CSNK1E,28%
same,%Inh,CSNK1G1,28%
same,%Inh,CSNK1G2,0%
same,%Inh,CSNK1G3,19%
same,%Inh,CSNK2A1,94.6%
same,%Inh,CSNK2A2,98.9%
same,%Inh,CTK,0%
same,%Inh,DAPK1,97.9%
same,%Inh,DAPK2,90.3%
same,%Inh,DAPK3,99.6%
same,%Inh,DCAMKL1,93.5%
same,%Inh,DCAMKL2,91%
same,%Inh,DCAMKL3,99.2%
same,%Inh,DDR1,45%
same,%Inh,DDR2,74%
same,%Inh,DLK,89%
same,%Inh,DMPK2,13%
Fc1ccc(-c2ncn(CCCN3CCOCC3)c2-c2ccccn2)cc1 [SB-211742],%Inh,CSNK1A1L,0%
same,%Inh,CSNK1A1,36%
same,%Inh,CSNK1D,10%
same,%Inh,CSNK1E,9%
same,%Inh,CSNK1G1,5%
same,%Inh,CSNK1G2,0%
same,%Inh,CSNK1G3,0%
same,%Inh,CSNK2A1,0%
same,%Inh,CSNK2A2,0%
same,%Inh,CTK,0%
same,%Inh,DAPK1,17%
same,%Inh,DAPK2,0%
same,%Inh,DAPK3,10%
same,%Inh,DCAMKL1,12%
same,%Inh,DCAMKL2,0%
same,%Inh,DCAMKL3,12%
same,%Inh,DDR1,0%
same,%Inh,DDR2,27%
same,%Inh,DLK,20%
same,%Inh,DMPK2,0%
COC(=O)Nc1nc2cc(Oc3ccc(NC(=O)Nc4cc(F)ccc4F)cc3)ccc2[nH]1.Cl [GW701424],%Inh,CSNK1A1L,13%
same,%Inh,CSNK1A1,0%
same,%Inh,CSNK1D,9%
same,%Inh,CSNK1E,26%
same,%Inh,CSNK1G1,0%
same,%Inh,CSNK1G2,0%
same,%Inh,CSNK1G3,21%
same,%Inh,CSNK2A1,0%
same,%Inh,CSNK2A2,6%
same,%Inh,CTK,0%
same,%Inh,DAPK1,0%
same,%Inh,DAPK2,0%
same,%Inh,DAPK3,8%
same,%Inh,DCAMKL1,11%
same,%Inh,DCAMKL2,0%
same,%Inh,DCAMKL3,17%
same,%Inh,DDR1,100%
same,%Inh,DDR2,99.2%
same,%Inh,DLK,0%
same,%Inh,DMPK2,1%
COCCNC(=O)c1ccc(-c2cc(C(=O)NC3CC3)cc(F)c2C)cc1 [GW868318],%Inh,CSNK1A1L,5%
same,%Inh,CSNK1A1,9%
same,%Inh,CSNK1D,1%
same,%Inh,CSNK1E,31%
same,%Inh,CSNK1G1,0%
same,%Inh,CSNK1G2,4%
same,%Inh,CSNK1G3,8%
same,%Inh,CSNK2A1,0%
same,%Inh,CSNK2A2,9%
same,%Inh,CTK,11%
same,%Inh,DAPK1,10%
same,%Inh,DAPK2,0%
same,%Inh,DAPK3,28%
same,%Inh,DCAMKL1,12%
same,%Inh,DCAMKL2,19%
same,%Inh,DCAMKL3,13%
same,%Inh,DDR1,21%
same,%Inh,DDR2,21%
same,%Inh,DLK,6%
same,%Inh,DMPK2,0%
CN1c2ccc(NCc3ccc(F)cc3)cc2-c2c(cnn2C)S1(=O)=O,%Inh,CSNK1A1L,0%
same,%Inh,CSNK1A1,0%
same,%Inh,CSNK1D,2%
same,%Inh,CSNK1E,3%
same,%Inh,CSNK1G1,0%
same,%Inh,CSNK1G2,0%
same,%Inh,CSNK1G3,0%
same,%Inh,CSNK2A1,0%
same,%Inh,CSNK2A2,0%
same,%Inh,CTK,0%
same,%Inh,DAPK1,3%
same,%Inh,DAPK2,12%
same,%Inh,DAPK3,15%
same,%Inh,DCAMKL1,16%
same,%Inh,DCAMKL2,25%
same,%Inh,DCAMKL3,9%
same,%Inh,DDR1,0%
same,%Inh,DDR2,31%
same,%Inh,DLK,0%
same,%Inh,DMPK2,0%
Nc1nc(-c2ccc3c(N)n[nH]c3c2)cc(N2CCCC2)n1 [GSK2227430],%Inh,CSNK1A1L,0%
same,%Inh,CSNK1A1,0%
same,%Inh,CSNK1D,0%
same,%Inh,CSNK1E,25%
same,%Inh,CSNK1G1,0%
same,%Inh,CSNK1G2,0%
same,%Inh,CSNK1G3,19%
same,%Inh,CSNK2A1,0%
same,%Inh,CSNK2A2,4%
same,%Inh,CTK,0%
same,%Inh,DAPK1,0%
same,%Inh,DAPK2,0%
same,%Inh,DAPK3,1%
same,%Inh,DCAMKL1,13%
same,%Inh,DCAMKL2,0%
same,%Inh,DCAMKL3,0%
same,%Inh,DDR1,7%
same,%Inh,DDR2,3%
same,%Inh,DLK,0%
same,%Inh,DMPK2,0%
COc1cc2c(cc1OCCN1CCN(C)CC1)ncc1c3ccc(C#N)cc3[nH]c21,%Inh,CSNK1A1L,0%
same,%Inh,CSNK1A1,0%
same,%Inh,CSNK1D,18%
same,%Inh,CSNK1E,0%
same,%Inh,CSNK1G1,0%
same,%Inh,CSNK1G2,0%
same,%Inh,CSNK1G3,0%
same,%Inh,CSNK2A1,73%
same,%Inh,CSNK2A2,95.2%
same,%Inh,CTK,23%
same,%Inh,DAPK1,44%
same,%Inh,DAPK2,0%
same,%Inh,DAPK3,7%
same,%Inh,DCAMKL1,40%
same,%Inh,DCAMKL2,0%
same,%Inh,DCAMKL3,100%
same,%Inh,DDR1,0%
same,%Inh,DDR2,8%
same,%Inh,DLK,78%
same,%Inh,DMPK2,0%
O=C(NOCC1CC1)c1ccc(F)c(F)c1Nc1ccc(I)cc1Cl,%Inh,CSNK1A1L,0%
same,%Inh,CSNK1A1,3%
same,%Inh,CSNK1D,0%
same,%Inh,CSNK1E,3%
same,%Inh,CSNK1G1,0%
same,%Inh,CSNK1G2,0%
same,%Inh,CSNK1G3,0%
same,%Inh,CSNK2A1,0%
same,%Inh,CSNK2A2,18%
same,%Inh,CTK,0%
same,%Inh,DAPK1,1%
same,%Inh,DAPK2,0%
same,%Inh,DAPK3,0%
same,%Inh,DCAMKL1,0%
same,%Inh,DCAMKL2,0%
same,%Inh,DCAMKL3,0%
same,%Inh,DDR1,0%
same,%Inh,DDR2,0%
same,%Inh,DLK,1%
same,%Inh,DMPK2,0%
CCCCCc1nc2c(N)ncnc2n1CCCCC [SKF-97255],%Inh,CSNK1A1L,0%
same,%Inh,CSNK1A1,14%
same,%Inh,CSNK1D,0%
same,%Inh,CSNK1E,3%
same,%Inh,CSNK1G1,0%
same,%Inh,CSNK1G2,0%
same,%Inh,CSNK1G3,6%
same,%Inh,CSNK2A1,0%
same,%Inh,CSNK2A2,28%
same,%Inh,CTK,0%
same,%Inh,DAPK1,0%
same,%Inh,DAPK2,0%
same,%Inh,DAPK3,0%
same,%Inh,DCAMKL1,23%
same,%Inh,DCAMKL2,0%
same,%Inh,DCAMKL3,5%
same,%Inh,DDR1,0%
same,%Inh,DDR2,21%
same,%Inh,DLK,0%
same,%Inh,DMPK2,0%

# Reference: paper PMC5540273 (PLoS ONE, 2017)
